# Laboratory results reported in PubChem BioAssay (EPA / NIEHS).
# Calls of active or inactive are those of the source. The calls were made as follows: active = hit-call score of the fitted dose curve at least 0.9, where 1 is the maximum; inactive = score below 0.9.
# Tests used:
# Conditions in all cases: mRNA level, 48 h; actives raise or lower the signal
# [1] = read-out: Peroxisomal acyl-coenzyme A oxidase 1 (ACOX1) gene, ACOX1 (gene 51); test: LTEA_HepaRG_ACOX1: Life Technologies and Expression Analysis (LTEA) Assay for Peroxisomal acyl-coenzyme A oxidase 1 (ACOX1) gene using HepaRG (AID 2283467)
# Summary of the method: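 ACOX1 transcript levels were quantified by TaqMan qRT-PCR against three housekeeping genes after 48 h chemical exposure of differentiated human HepaRG cells. Exposure used eight half-log steps topping at 100 uM, 0.5% DMSO vehicle, in duplicate. Bidirectional curve fits were made relative to DMSO.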
# [2] = read-out: Alkaline Phosphatase, Placental (ALPP) gene, ALPP (gene 250); test: LTEA_HepaRG_ALPP: Life Technologies and Expression Analysis (LTEA) Assay for Alkaline Phosphatase, Placental (ALPP) gene using HepaRG (AID 2283468)
# Summary of the method: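 HepaRG cells plated 48 h, then exposed in duplicate for 48 h in serum-free induction medium to 8-point half-log series from 100 uM in 0.5% DMSO. ALPP mRNA by TaqMan qRT-PCR, normalized to ACTB/GAPDH/POLR2A; bidirectional fit versus DMSO.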
# [3] = read-out: Bcl-2 (BAD) gene, BAD (gene 572); test: LTEA_HepaRG_BAD: Life Technologies and Expression Analysis (LTEA) Assay for Bcl-2 (BAD) gene using HepaRG (AID 2283469)
# Summary of the method: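 Read-out: qRT-PCR of BAD mRNA, normalized to three housekeeping genes. Human HepaRG cultures got 48 h chemical exposure in 0.5% DMSO, duplicate eight-point half-log series topping at 100 uM. Gain or loss of signal fitted versus DMSO vehicle.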
# [4] = read-out: Bcl-2 (BAX) gene, BAX (gene 581); test: LTEA_HepaRG_BAX: Life Technologies and Expression Analysis (LTEA) Assay for Bcl-2 (BAX) gene using HepaRG (AID 2283470)
# Summary of the method: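 qRT-PCR read-out of BAX mRNA, normalized to three housekeeping genes, after 48 h chemical exposure of human HepaRG cells in serum-free induction medium; eight-point half-log series, top 100 uM, 0.5% DMSO vehicle; bidirectional fit versus DMSO.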
# [5] = read-out: adenosine kinase (ADK) gene, ADK (gene 132); test: LTEA_HepaRG_ADK: Life Technologies and Expression Analysis (LTEA) Assay for adenosine kinase (ADK) gene using HepaRG (AID 2283471)
# Summary of the method: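 Read-out is ADK transcript level measured by qRT-PCR and normalised to three housekeeping genes. Cells are human HepaRG, dosed for 48 h at up to 100 uM in 0.5% DMSO. Gain or loss of signal is fitted against DMSO controls.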
# [6] = read-out: Alpha-fetoprotein (AFP) gene, AFP (gene 174); test: LTEA_HepaRG_AFP: Life Technologies and Expression Analysis (LTEA) Assay for Alpha-fetoprotein (AFP) gene using HepaRG (AID 2283472)
# Summary of the method: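 qRT-PCR (Fluidigm TaqMan) readout of AFP transcript, normalized to three housekeeping genes, fitted bidirectionally against 0.5% DMSO baseline. HepaRG cells received chemicals for 48 h in serum-free induction medium, top concentration 100 uM, half-log steps.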
# [7] = read-out: BCL2L11 (gene 10018); test: LTEA_HepaRG_BCL2L11: Life Technologies and Expression Analysis (LTEA) Assay for Bcl-2 (BCL2L11) gene using HepaRG (AID 2283473)
# Summary of the method: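 Differentiated human HepaRG cells were exposed 48 h in serum-free induction medium to eight half-log concentrations up to 100 uM in 0.5% DMSO, in duplicate. BCL2L11 mRNA was quantified by TaqMan qRT-PCR, normalized to ACTB, GAPDH and POLR2A; induction or repression fitted versus DMSO.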
# [8] = read-out: Apolipoprotein A-V (APOA5) gene, APOA5 (gene 116519); test: LTEA_HepaRG_APOA5: Life Technologies and Expression Analysis (LTEA) Assay for Apolipoprotein A-V (APOA5) gene using HepaRG (AID 2283474)
# Summary of the method: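 Differentiated HepaRG cells in serum-free induction medium, exposed 48 h in duplicate to eight half-log concentrations topping at 100 uM (0.5% DMSO). APOA5 mRNA by Fluidigm TaqMan qRT-PCR, normalized to ACTB, GAPDH and POLR2A; bidirectional fit versus DMSO.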
# [9] = read-out: Apoptosis regulator Bcl-2 (Homo sapiens) (UniProt P10415); test: LTEA_HepaRG_BCL2: Life Technologies and Expression Analysis (LTEA) Assay for Bcl-2 gene using HepaRG (AID 2283475)
# Summary of the method: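 qRT-PCR read-out (Fluidigm TaqMan) of BCL2 transcript, normalised to three housekeeping genes, after 48 h chemical exposure of HepaRG cells; 8-point half-log series, top 100 uM, 0.5% DMSO vehicle. Gain or loss of signal fitted relative to DMSO baseline.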
# [10] = read-out: Bcl-2 (BID) gene, BID (gene 637); test: LTEA_HepaRG_BID: Life Technologies and Expression Analysis (LTEA) Assay for Bcl-2 (BID) gene using HepaRG (AID 2283476)
# Summary of the method: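 HepaRG, 48 h exposure, 8-pt half-log series, top 100 uM, 0.5% DMSO vehicle, duplicates. Readout: BID mRNA by TaqMan qRT-PCR; housekeeping-normalized; bidirectional curve fit vs DMSO baseline.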
# [11] = read-out: Caspase-3 (Homo sapiens) (UniProt P42574); test: LTEA_HepaRG_CASP3: Life Technologies and Expression Analysis (LTEA) Assay for cysteine-aspartic acid protease (CASP3) using HepaRG (AID 2283477)
# Summary of the method: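 Differentiated HepaRG cells, plated 48 h, were treated in duplicate in serum-free induction medium for 48 h with eight half-log concentrations up to 100 uM in 0.5% DMSO. CASP3 mRNA measured by qRT-PCR, normalized to ACTB, GAPDH, POLR2A.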
# [12] = read-out: Cytochrome P450 (CYP24A1), CYP24A1 (gene 1591); test: LTEA_HepaRG_CYP24A1: Life Technologies and Expression Analysis (LTEA) Assay for Cytochrome P450 (CYP24A1) using HepaRG (AID 2283478)
# Summary of the method: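 HepaRG cells plated 48 h, then exposed in duplicate in serum-free induction medium for 48 h to 8-point half-log series from 100 uM in 0.5% DMSO. CYP24A1 mRNA by Fluidigm qRT-PCR, normalized to ACTB, GAPDH, POLR2A; bidirectional fit versus DMSO.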
# [13] = read-out: Cytochrome P450 (CYP1A2), CYP1A2 (gene 1544); test: LTEA_HepaRG_CYP1A2: Life Technologies and Expression Analysis (LTEA) Assay for Cytochrome P450 (CYP1A2) using HepaRG (AID 2283479)
# Summary of the method: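 Differentiated human HepaRG cells in serum-free induction medium exposed 48 hours in duplicate to 8 half-log concentrations from 100 uM, 0.5% DMSO. CYP1A2 mRNA quantified by qRT-PCR, normalized to ACTB, GAPDH and POLR2A; bidirectional fitting versus DMSO.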
# [14] = read-out: cysteine-aspartic acid protease (CASP8), CASP8 (gene 841); test: LTEA_HepaRG_CASP8: Life Technologies and Expression Analysis (LTEA) Assay for cysteine-aspartic acid protease (CASP8) using HepaRG (AID 2283480)
# Summary of the method: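 CASP8 transcript measured by TaqMan qRT-PCR with ACTB/GAPDH/POLR2A normalization, after 48 h chemical exposure of HepaRG cells in serum-free induction medium. Eight concentrations, top 100 uM, half-log steps, 0.5% DMSO vehicle; fits in both directions versus DMSO.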
# [15] = read-out: Cytochrome P450 (CYP2B6), CYP2B6 (gene 1555); test: LTEA_HepaRG_CYP2B6: Life Technologies and Expression Analysis (LTEA) Assay for Cytochrome P450 (CYP2B6) using HepaRG (AID 2283481)
# Summary of the method: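 Differentiated human HepaRG cells in serum-free induction medium, dosed in duplicate for 48 h over 8 half-log concentrations topping at 100 uM (0.5% DMSO). CYP2B6 mRNA measured by TaqMan qRT-PCR, normalized to ACTB, GAPDH, POLR2A; bidirectional fit versus DMSO.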
# [16] = read-out: Cytochrome P450 2C19 (Homo sapiens) (UniProt P33261); test: LTEA_HepaRG_CYP2C19: Life Technologies and Expression Analysis (LTEA) Assay for CYP2C19 using HepaRG (AID 2283482)
# Summary of the method: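 Differentiated HepaRG cells in serum-free induction medium exposed 48 h in duplicate, 8 concentrations from 100 uM by half-log steps in 0.5% DMSO. CYP2C19 mRNA measured by TaqMan qRT-PCR, normalized to ACTB, GAPDH, POLR2A. Bidirectional fit versus DMSO.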
# [17] = read-out: CYP2C8 (gene 1558); test: LTEA_HepaRG_CYP2C8: Life Technologies and Expression Analysis (LTEA) Assay for CYP2C8 using HepaRG (AID 2283483)
# Summary of the method: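 CYP2C8 expression measured by TaqMan qRT-PCR and normalized to three housekeeping genes. HepaRG cultures were treated for 48 h with an eight-point half-log series topping at 100 uM, vehicle 0.5% DMSO, duplicates; fitted both directions against DMSO.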
# [18] = read-out: CYP2C9 (gene 1559); test: LTEA_HepaRG_CYP2C9: Life Technologies and Expression Analysis (LTEA) Assay for CYP2C9 using HepaRG (AID 2283484)
# Summary of the method: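 CYP2C9 transcript level, quantified by TaqMan qRT-PCR against three housekeeping genes, was fitted bidirectionally relative to 0.5% DMSO. HepaRG cultures were treated 48 h, in duplicate, at eight half-log concentrations topping at 100 uM.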
# [19] = read-out: CYP2E1 (gene 1571); test: LTEA_HepaRG_CYP2E1: Life Technologies and Expression Analysis (LTEA) Assay for CYP2E1 using HepaRG (AID 2283485)
# Summary of the method: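 CYP2E1 transcript was measured by TaqMan qRT-PCR in human HepaRG cultures after 48 h chemical exposure (top 100 uM, half-log steps, 0.5% DMSO vehicle). Housekeeping-gene normalization; gain or loss fitted relative to DMSO baseline.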
# [20] = read-out: CYP4A11 (gene 1579); test: LTEA_HepaRG_CYP4A11: Life Technologies and Expression Analysis (LTEA) Assay for CYP4A11 using HepaRG (AID 2283486)
# Summary of the method: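 Differentiated HepaRG cells, 48 h after plating, exposed in duplicate for 48 h to 8 half-log concentrations up to 100 uM in 0.5% DMSO in serum-free induction medium. CYP4A11 mRNA measured by TaqMan qRT-PCR, normalized to ACTB, GAPDH and POLR2A.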
# Sequence of Apoptosis regulator Bcl-2 (Homo sapiens) (P10415 whole entry, looked up): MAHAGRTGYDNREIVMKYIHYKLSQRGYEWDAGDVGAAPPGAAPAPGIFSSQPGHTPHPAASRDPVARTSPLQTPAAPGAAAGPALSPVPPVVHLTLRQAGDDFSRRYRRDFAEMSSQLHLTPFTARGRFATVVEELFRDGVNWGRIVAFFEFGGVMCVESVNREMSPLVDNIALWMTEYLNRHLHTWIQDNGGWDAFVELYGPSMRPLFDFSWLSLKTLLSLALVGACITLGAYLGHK
# Sequence of Cytochrome P450 2C19 (Homo sapiens) (P33261 whole entry, looked up): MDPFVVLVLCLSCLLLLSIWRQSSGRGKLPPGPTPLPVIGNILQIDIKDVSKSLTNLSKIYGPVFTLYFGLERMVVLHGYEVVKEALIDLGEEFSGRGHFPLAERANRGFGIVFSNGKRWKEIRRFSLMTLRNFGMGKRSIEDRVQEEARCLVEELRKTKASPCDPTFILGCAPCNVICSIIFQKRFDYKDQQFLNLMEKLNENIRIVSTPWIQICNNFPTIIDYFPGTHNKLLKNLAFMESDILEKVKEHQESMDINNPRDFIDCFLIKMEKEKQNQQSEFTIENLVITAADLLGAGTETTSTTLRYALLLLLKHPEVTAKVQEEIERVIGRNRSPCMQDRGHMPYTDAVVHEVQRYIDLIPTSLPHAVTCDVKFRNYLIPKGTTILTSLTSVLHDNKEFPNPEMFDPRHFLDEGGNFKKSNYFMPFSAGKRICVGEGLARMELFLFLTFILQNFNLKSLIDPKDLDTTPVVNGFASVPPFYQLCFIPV
# Sequence of Caspase-3 (Homo sapiens) (P42574 whole entry, looked up): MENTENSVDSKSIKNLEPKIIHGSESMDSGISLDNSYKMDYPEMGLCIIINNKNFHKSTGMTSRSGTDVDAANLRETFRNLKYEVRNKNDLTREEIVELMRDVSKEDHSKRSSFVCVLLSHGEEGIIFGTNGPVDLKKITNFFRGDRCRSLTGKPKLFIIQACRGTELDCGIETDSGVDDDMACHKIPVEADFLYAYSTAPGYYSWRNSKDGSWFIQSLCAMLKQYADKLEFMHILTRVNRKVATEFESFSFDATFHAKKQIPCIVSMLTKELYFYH
smiles,measurement,setting,value
CN(C)C=O,outcome,[1],inactive
same,outcome,[2],inactive
same,outcome,[3],inactive
same,outcome,[4],inactive
same,outcome,[5],inactive
same,outcome,[6],inactive
same,outcome,[7],inactive
same,outcome,[8],inactive
same,outcome,[9],inactive
same,outcome,[10],inactive
same,outcome,[11],inactive
same,outcome,[12],inactive
same,outcome,[13],inactive
same,outcome,[14],inactive
same,outcome,[15],inactive
same,outcome,[16],inactive
same,outcome,[17],inactive
same,outcome,[18],inactive
same,outcome,[19],inactive
same,outcome,[20],inactive
CCOC(=O)CC(O)(CC(=O)OCC)C(=O)OCC,outcome,[1],inactive
same,outcome,[2],inactive
same,outcome,[3],inactive
same,outcome,[4],inactive
same,outcome,[5],inactive
same,outcome,[6],inactive
same,outcome,[7],inactive
same,outcome,[8],inactive
same,outcome,[9],inactive
same,outcome,[10],inactive
same,outcome,[11],inactive
same,outcome,[12],inactive
same,outcome,[13],inactive
same,outcome,[14],inactive
same,outcome,[15],inactive
same,outcome,[16],inactive
same,outcome,[17],inactive
same,outcome,[18],inactive
same,outcome,[19],inactive
same,outcome,[20],inactive
CN1CCN(c2ccccc2/C=C2\SCCN(c3ccc(Cl)c(Cl)c3)C2=O)CC1,outcome,[1],inactive
same,AC50,[2],15.8 µM (active)
same,outcome,[3],inactive
same,outcome,[4],inactive
same,outcome,[5],inactive
same,AC50,[6],11.5 µM (active)
same,outcome,[7],inactive
same,outcome,[8],inactive
same,outcome,[9],inactive
same,AC50,[10],83.9 µM (active)
same,outcome,[11],inactive
same,outcome,[12],inactive
same,AC50,[13],4.69 µM (active)
same,AC50,[14],93.4 µM (active)
same,AC50,[15],50 µM (active)
same,outcome,[16],inactive
same,outcome,[17],inactive
same,outcome,[18],inactive
same,AC50,[19],12.8 µM (active)
same,AC50,[20],17.4 µM (active)
